Here are results for 40 compounds from the supplement of paper PMC10646978.

Each structure is given as a SMILES string. ± gives the standard deviation.

In one experiment the test system is RAW-Dual (murine macrophage reporter line). Kind of experiment: IRF reporter (Lucia luciferase) activity fold change vs agonist alone; higher = enhanced IRF activity. As to conditions: modulator concentration 10 µM; agonist: MPLA […]. The procedure, abridged: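 RAW-Dual murine macrophage reporter cells were plated at 50 000 per well in 384-well plates, pin-transferred compound to 10 μM final, and pre-incubated for 1 hour at 37 °C before a PRR agonist was added and the cells incubated overnight. NF-κB activity was read from supernatant SEAP with QUANTI-Blue at 620 nm absorbance, and IRF activity from Lucia luciferase with QUANTI-Luc by luminescence. Each signal was expressed as fold change by dividing by the mean agonist-only control on the same plate. Two replicate plates were averaged, with errors obtained by propagation.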
As for `CCCCNCCCCOc1ccc(C)cc1C(C)(C)C`, the IRF reporter turned out to be 2.6 ± 0.65.
In the case of `Brc1ccc(-c2cc(-c3ccccc3)nc(N3CCOCC3)n2)cc1`, the IRF reporter is 1.59 ± 0.38.
The same measure, in the same setting: the figure for `O=C(c1ccc(Cl)cc1)c1ccc(N2CCOCC2)c([N+](=O)[O-])c1` is 1.41 ± 0.24.
For `CC1CCN(c2nccnc2Oc2ccc(C(=O)N3CCN(c4ccc(F)cc4)CC3)cc2)CC1`, the IRF reporter was 1.11 ± 0.07.
Same read-out and setting: the value for `Oc1c2c(nc3cc(-c4ccc(Br)cc4)nn13)CCS2` was 0.921 ± 0.2; that for `Cc1nn2c(=O)c(Cc3ccccc3)c(C)[nH]c2c1-c1ccccc1` was 1.36 ± 0.11.
Same read-out and setting: the value for `CNCCC[C@]12CC[C@H](c3ccccc31)c1ccccc12` [Prestw-346] was 1.59 ± 0.26; that for `CC(N)c1ccc(Nc2ncc3cc(-c4ccncc4)ccc3n2)cc1.Cl.Cl.Cl` (stereo not given) was 0.42 ± 0.042; that for `CCOc1ccc(S(=O)(=O)NC(C)(C)C)cc1C` was 1.53 ± 0.14.
Take `Cc1oncc1C(=O)Nc1ccc(C(F)(F)F)cc1`: the IRF reporter is 2.03 ± 0.2.
Same read-out and setting: the figure for `O=C(O)c1ccccc1` is 1.33 ± 0.1; for `CC(C)(C)C(O)/C=C/c1ccc2c(c1)OCO2` (stereo not given) it is 1.01 ± 0.17; for `COc1cccc(S(=O)(=O)NCc2sc(-c3ccccc3)nc2C)c1` it is 1.16 ± 0.28.
For the compound `CCOC(=O)c1cc(-c2ccccc2)sc1NC(=O)C(C)(C)C`, the IRF reporter amounted to 1.44 ± 0.17.
The same measure, in the same setting: the value for `CC(C)(O)C#Cc1ccccn1` was 1.08 ± 0.29; that for `COc1ccc(CC(C)N2CCN(c3cccc(C)c3C)CC2)cc1OC` (stereo not given) was 1.16 ± 0.11; that for `C[C@]1(O)C[C@@H](c2nc(-c3ccc4ccc(-c5ccccc5)nc4c3)c3c(N)nccn32)C1` was 0.958 ± 0.17.
On the same count and under the same terms, the figure for `Cc1ccc(C2=NN3C(=N)C(=Cc4c[nH]c5ccccc45)C(=O)N=C3S2)cc1` is 1.12 ± 0.21.
The same measure, in the same setting: the value for `CN1CCN(C2=C(Cl)C(=O)N(c3cccc(Cl)c3)C2=O)CC1` was 0.974 ± 0.096; that for `CC1CCc2nc(NC(=O)C3CCCN3S(C)(=O)=O)sc2C1` (stereo not given) was 1.44 ± 0.48.
`C=CCn1c(SCC(=O)NCCN2CCOCC2)nc2sc3c(c2c1=O)CCC3`: the IRF reporter came to 0.984 ± 0.083.
Turning to `CC1(C)CC(NC(=O)c2cccnc2-c2nc3ccccc3s2)CC(C)(C)N1`, the IRF reporter was found to be 1.12 ± 0.09.
Turning to `CC(C)(C)C(=O)NCc1cccnc1-c1cccnc1`, the IRF reporter amounted to 0.97 ± 0.13.
On the same count and under the same terms, the value for `COc1cc2c(cc1OC)C(=S)NC1(CCCC1)C2` was 1.28 ± 0.23; that for `COC(=O)c1ccccc1NC(=O)CCc1ccc(Oc2cc([N+](=O)[O-])cc([N+](=O)[O-])c2)cc1` was 0.766 ± 0.17.
Same read-out and setting: the value for `CC(O)(CNC(=O)NCc1ccc(F)cc1)c1ccc(-c2ccccc2)cc1` (stereo not given) was 1.62 ± 0.14; that for `CCn1c2ccccc2c2cc(CNCCc3ccc(OC)cc3)ccc21` was 2.16 ± 0.28.
Turning to `CN(C)c1nc(CNS(C)(=O)=O)nc(N2CCCCC2)n1`, the IRF reporter worked out at 0.965 ± 0.21.
For the compound `O=C(NCCC(CCO)c1ccccc1)c1cccc(Br)c1` (stereo not given), the IRF reporter stood at 0.958 ± 0.35.
The same measure, in the same setting: the value for `CCn1c(C=Nn2cnnc2)nc2ccccc21` was 0.911 ± 0.068; that for `COc1c(O)cc(O)cc1O` was 1.02 ± 0.17; that for `O=C(NN=Cc1c(O)ccc2ccccc12)c1ccncc1` was 1.21 ± 0.2.
The same measure, in the same setting: the value for `COc1cc(C=NN2C(=O)c3cccc4cccc(c34)C2=O)cc(Br)c1OC` was 1.13 ± 0.17; that for `CC(=O)OCCN(CCOC(C)=O)c1c(C)[nH]c(=O)[nH]c1=O` was 1.7 ± 0.17.
On to `CC(C)C(=O)c1c(C(C)C)nn2ccccc12`, for which the IRF reporter amounted to 0.926 ± 0.088.
On to `Cn1c(=O)cc(N2CCC[C@@H](N)C2)n(Cc2cc(F)ccc2C#N)c1=O`, for which the IRF reporter was determined as 0.886 ± 0.082.
`Cc1onc(-c2ccccc2)c1-c1ccc(S(N)(=O)=O)cc1`: the IRF reporter amounted to 0.898 ± 0.11.
On to `CC(C)(C(=O)O)c1ccc(C(O)CCCN2CCC(C(O)(c3ccccc3)c3ccccc3)CC2)cc1.Cl` (stereo not given), for which the IRF reporter worked out at 1.19 ± 0.09.
Turning to `COc1cccc(N2C(=O)CN(Cc3ccccc3)C3CS(=O)(=O)CC32)c1` (stereo not given), the IRF reporter was 0.216 ± 0.075.
In the case of `c1ccc(CCn2c(COc3ccccc3)nc3ccccc32)cc1`, the IRF reporter was found to be 1.34 ± 0.29.

The test system is the same in another experiment. Kind of experiment: viability score (confluency relative to resting cells, overnight) (fraction); higher = more viable, active = viable (0.7 or more). As to conditions: modulator concentration 10 µM. The procedure, abridged:
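RAW-Dual macrophages in 384-well plates were exposed overnight to compound at 10 μM final. Confluency was imaged with IncuCyte, and two confluency masks were generated with IncuCyte software over all imaged wells. The viability score is confluency expressed relative to resting cells. Compounds were called viable if both masks exceeded 70% of resting cells.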
Turning to `CCCCNCCCCOc1ccc(C)cc1C(C)(C)C`, the viability score was 0.0697 (inactive).
On the same count and under the same terms, the figure for `Brc1ccc(-c2cc(-c3ccccc3)nc(N3CCOCC3)n2)cc1` is 1.01 (active); for `O=C(c1ccc(Cl)cc1)c1ccc(N2CCOCC2)c([N+](=O)[O-])c1` it is 1 (active).
Regarding `CC1CCN(c2nccnc2Oc2ccc(C(=O)N3CCN(c4ccc(F)cc4)CC3)cc2)CC1`, the viability score is 0.964 (active).
For the compound `Oc1c2c(nc3cc(-c4ccc(Br)cc4)nn13)CCS2`, the viability score was 1.01 (active).
The same measure, in the same setting: the figure for `Cc1nn2c(=O)c(Cc3ccccc3)c(C)[nH]c2c1-c1ccccc1` is 1 (active); for `CNCCC[C@]12CC[C@H](c3ccccc31)c1ccccc12` [Prestw-346] it is 0.962 (active); for `CC(N)c1ccc(Nc2ncc3cc(-c4ccncc4)ccc3n2)cc1.Cl.Cl.Cl` (stereo not given) it is 0.174 (inactive).
Consider `CCOc1ccc(S(=O)(=O)NC(C)(C)C)cc1C`, for which the viability score was 0.868 (active).
As to `Cc1oncc1C(=O)Nc1ccc(C(F)(F)F)cc1`, the viability score is 0.357 (inactive).
Turning to `O=C(O)c1ccccc1`, the viability score was 0.998 (active).
As to `CC(C)(C)C(O)/C=C/c1ccc2c(c1)OCO2` (stereo not given), the viability score was 0.819 (active).
Turning to `COc1cccc(S(=O)(=O)NCc2sc(-c3ccccc3)nc2C)c1`, the viability score was 0.942 (active).
The same measure, in the same setting: the figure for `CCOC(=O)c1cc(-c2ccccc2)sc1NC(=O)C(C)(C)C` is 1.02 (active).
Same read-out and setting: the figure for `CC(C)(O)C#Cc1ccccn1` is 1.01 (active).
As to `COc1ccc(CC(C)N2CCN(c3cccc(C)c3C)CC2)cc1OC` (stereo not given), the viability score is 0.6 (inactive).
On the same count and under the same terms, the figure for `C[C@]1(O)C[C@@H](c2nc(-c3ccc4ccc(-c5ccccc5)nc4c3)c3c(N)nccn32)C1` is 1 (active).
Take `Cc1ccc(C2=NN3C(=N)C(=Cc4c[nH]c5ccccc45)C(=O)N=C3S2)cc1`: the viability score was 1.01 (active).
Same read-out and setting: the figure for `CN1CCN(C2=C(Cl)C(=O)N(c3cccc(Cl)c3)C2=O)CC1` is 0.993 (active); for `CC1CCc2nc(NC(=O)C3CCCN3S(C)(=O)=O)sc2C1` (stereo not given) it is 0.964 (active); for `C=CCn1c(SCC(=O)NCCN2CCOCC2)nc2sc3c(c2c1=O)CCC3` it is 1.01 (active).
Regarding `CC1(C)CC(NC(=O)c2cccnc2-c2nc3ccccc3s2)CC(C)(C)N1`, the viability score was 0.998 (active).
`CC(C)(C)C(=O)NCc1cccnc1-c1cccnc1`: the viability score was 1.01 (active).
For `COc1cc2c(cc1OC)C(=S)NC1(CCCC1)C2`, the viability score is 0.596 (inactive).
Still for that read-out and setting: the figure for `COC(=O)c1ccccc1NC(=O)CCc1ccc(Oc2cc([N+](=O)[O-])cc([N+](=O)[O-])c2)cc1` is 1.01 (active).
In the case of `CC(O)(CNC(=O)NCc1ccc(F)cc1)c1ccc(-c2ccccc2)cc1` (stereo not given), the viability score is 0.966 (active).
In the case of `CCn1c2ccccc2c2cc(CNCCc3ccc(OC)cc3)ccc21`, the viability score was 0.0492 (inactive).
On to `CN(C)c1nc(CNS(C)(=O)=O)nc(N2CCCCC2)n1`, for which the viability score is 1 (active).
Consider `O=C(NCCC(CCO)c1ccccc1)c1cccc(Br)c1` (stereo not given), for which the viability score was 0.996 (active).
On to `CCn1c(C=Nn2cnnc2)nc2ccccc21`, for which the viability score was 0.995 (active).
Consider `COc1c(O)cc(O)cc1O`, for which the viability score is 0.996 (active).
`O=C(NN=Cc1c(O)ccc2ccccc12)c1ccncc1`: the viability score is 0.965 (active).
For `COc1cc(C=NN2C(=O)c3cccc4cccc(c34)C2=O)cc(Br)c1OC`, the viability score is 1.01 (active).
Take `CC(=O)OCCN(CCOC(C)=O)c1c(C)[nH]c(=O)[nH]c1=O`: the viability score was 1.02 (active).
As to `CC(C)C(=O)c1c(C(C)C)nn2ccccc12`, the viability score was 0.957 (active).
Take `Cn1c(=O)cc(N2CCC[C@@H](N)C2)n(Cc2cc(F)ccc2C#N)c1=O`: the viability score was 1 (active).
In the case of `Cc1onc(-c2ccccc2)c1-c1ccc(S(N)(=O)=O)cc1`, the viability score was 0.98 (active).
As to `CC(C)(C(=O)O)c1ccc(C(O)CCCN2CCC(C(O)(c3ccccc3)c3ccccc3)CC2)cc1.Cl` (stereo not given), the viability score was 0.983 (active).
Same read-out and setting: the figure for `COc1cccc(N2C(=O)CN(Cc3ccccc3)C3CS(=O)(=O)CC32)c1` (stereo not given) is 0.832 (active); for `c1ccc(CCn2c(COc3ccccc3)nc3ccccc32)cc1` it is 1.01 (active).
